Most compounds without a hit are left out; they make up all but 3.8% or so of the library.
tim10-1 inh – tim10-1 yeast growth inhibition; S. cerevisiae tim10-1 ts strain growth, BacTiter-Glo, 24 h; inhibition, % at 20 µM; 330,000 compounds, 2.2% hits; AID 463190;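 active means inhibition of at least 40%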;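 further: mutant grown at 25 °C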
TIM10 inh – growth inhibitors of TIM10 yeast strain | S. cerevisiae TIM10 strain growth, BacTiter-Glo luminescence, 24 h | inhibition, % at 10 µM | 330,000 compounds, 1.4% hits | AID 463195;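 active means inhibition of 40% or more at the single tested concentration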;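 further: wild-type TIM10 isogenic control strain grown at permissive 25 °C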
tim23-1 inh – tim23-1 yeast growth inhibition; inhibition, % at 20 µM; 330,000 compounds, 1.3% hits; S. cerevisiae tim23-1 growth, BacTiter-Glo luminescence, 24 h;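 active means growth inhibition of the mutant yeast at or above 50%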;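 further: temperature-sensitive mutant grown at 25 °C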
CR mimetic SO – yeast age-related superoxide inhibition as caloric restriction mimetic | S. cerevisiae aged cells, superoxide DHE fluorescence; active compounds read low | superoxide response (% of plate mean), % at 10 µM | 330,000 compounds, 0.18% hits;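 active means superoxide response under a set limit, about three screen SD below normal, cut at about 65% in these data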;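 further: yeast aged for seven days with compound at 30 °C before DHE staining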
NALP3 yeast inh – inhibitors of NALP3 inflammasome in yeast; Yeast reconstituted NLRP3/ASC/caspase-1, beta-gal luminescence, 24 h; 330,000 compounds, 0.39% hits; AID 2825; inhibition, % at 10 µM;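 active means inhibition of 50% or more; inactive means inhibition below 50%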
tim10 confirm – confirmation of TIM10 yeast growth inhibitors. shares compounds with TIM10 inh. S. cerevisiae tim10 strain growth, BacTiter-Glo luminescence, 24 h. inhibition, % at 10 µM. 4,600 compounds, 63% hits;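 active means inhibition of yeast growth at or above a set limit in either of two replicates at 10 µM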; further: this counterscreen used the strain with wild-type TIM10
tim23-1 conf – confirmation of tim23-1 mutant yeast growth inhibitors; S. cerevisiae tim23-1 growth, BacTiter-Glo luminescence, 24 h; AID 463218; inhibition, % at 20 µM; shares compounds with tim23-1 inh; 4,400 compounds, 83% hits;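 active means inhibition above about 39% in either of two replicate wells at 20 µM, limit read from the data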;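 further: temperature-sensitive tim23-1 mutant grown at 25 °C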
Large screens that a line does not name were inactive (follow-up assays come after a bar, where shown).

CCc1nc(Nc2cc(OC)ccc2OC)c2oc3ccccc3c2n1	none
O=C(Nc1ccc2oc(-c3ccccc3F)nc2c1)c1ccc2c(c1)OCCO2	TIM10 inh 46, tim23-1 inh 60 | tim10 confirm 36 | tim23-1 conf 70
CCc1cccc(C)c1NC(=S)NCC1CCN(c2ccc(OC)cc2)C1 (stereo unspecified)	TIM10 inh 57 | tim10 confirm 59
Cc1csc(CN(C)C(=O)c2cn(Cc3cccc4ccccc34)nn2)n1	none
N/C(Cc1ccc(Cl)cc1Cl)=N\OC(=O)c1ccc(Br)o1	TIM10 inh 86, tim23-1 inh 80 | tim10 confirm 86 | tim23-1 conf 48
CCOC(=O)C1CCN(S(=O)(=O)c2ccc3c(c2)CCN3C(=O)C2CCC2)CC1	TIM10 inh 62, tim23-1 inh 51 | tim10 confirm inactive | tim23-1 conf 66
Cc1ccnc2c1ccc1c(C)ccnc12	TIM10 inh 50, tim23-1 inh 71 | tim10 confirm inactive | tim23-1 conf 60
Cc1ccccc1-c1nc2cc(NC(=O)C3CC3)ccc2o1	TIM10 inh 63, tim23-1 inh 71 | tim10 confirm 54 | tim23-1 conf 75
O=C(CSc1cccc[n+]1[O-])N1CCc2ccccc21	none
COc1ccc(OC)c2sc(N3CCN(C(=O)c4ccc([N+](=O)[O-])s4)CC3)nc12	none
CCOCC(=O)Nc1cc(C(=O)Nc2ccccc2)ccc1Cl	TIM10 inh 54, tim23-1 inh 60 | tim10 confirm 45 | tim23-1 conf 67
O=C(Nc1ccc2c(c1)nc1n2CCN(Cc2ccccc2)C1)c1cccs1	TIM10 inh 67, tim23-1 inh 53 | tim10 confirm 57 | tim23-1 conf 73
Cc1ccc(C(C[N+](=O)[O-])Sc2ccc(N)cc2)cc1 (stereo unspecified)	TIM10 inh 56, tim23-1 inh 75 | tim10 confirm 51 | tim23-1 conf 90
O=[S@]1Oc2ccccc2-c2ccccc21	TIM10 inh 58, tim23-1 inh 69 | tim10 confirm 76 | tim23-1 conf inactive
O=C(/C=C/c1cccc([N+](=O)[O-])c1)c1ccco1	TIM10 inh 62, tim23-1 inh 64 | tim10 confirm 76 | tim23-1 conf inactive
Cc1cc(-c2onc(C)c2C(=O)Oc2ccc(Cl)cc2)no1	none
Cc1ccc(C(C)C)c(OCC(=O)NNC(=O)C2CSC3(C)CCC(=O)N23)c1 (stereo unspecified)	none (no result: CR mimetic SO)
CCOc1cc(Br)c(Br)c(C=Nc2ccc(NC(C)=O)cc2)c1O	TIM10 inh 71, tim23-1 inh 76 | tim10 confirm 90 | tim23-1 conf inactive
Cc1ccc(-c2cc(-c3ccccc3Cl)[nH]n2)c(O)c1	TIM10 inh 51, tim23-1 inh 65 | tim10 confirm 65 | tim23-1 conf inactive
O/C(=C\c1nc2ccccc2nc1/C=C(\O)c1ccccc1)c1ccccc1	TIM10 inh 45, tim23-1 inh 63 | tim10 confirm 54 | tim23-1 conf 68
COCCN(Cc1cn[nH]c1-c1ccc2cc(OC)ccc2c1)C(C)C	none
O=C(Nc1nccs1)c1ccc2c(=O)n3c(nc2c1)CCCCC3	TIM10 inh 49, tim23-1 inh 52 | tim10 confirm 44 | tim23-1 conf 66
O=C(Nc1ccc2oc(-c3cccnc3)nc2c1)c1cccnc1	none
CC(NC(=O)Cc1cccs1)C(c1cccs1)N1CCOCC1 (stereo unspecified)	none
CC(C)(C)c1ccc(S(=O)(=O)N2CCC(c3nc4ccc(Cl)cc4[nH]3)CC2)cc1	TIM10 inh 50, tim23-1 inh 64 | tim10 confirm 56 | tim23-1 conf inactive
Fc1ccc2[nH]c3c(N4CCc5ccccc5C4)ncnc3c2c1	none
CNC(=S)N/N=C(\C)c1ccc(C(C)(C)C)cc1	TIM10 inh 48, tim23-1 inh 50 | tim10 confirm inactive | tim23-1 conf inactive
Cc1cc(C)c(NC(=O)C2CCCN2CCOC(=O)c2cccc([N+](=O)[O-])c2)c(C)c1 (stereo unspecified)	TIM10 inh 41 | tim10 confirm inactive
CN(C)S(=O)(=O)N1CCN(c2ccccc2)CC1	none
CCc1cccc(NS(=O)(=O)c2c(C)nc3sc(CC)nn3c2=O)c1	none
Cc1cc(Nc2n[nH]c(N)c2C#N)ccc1F	none
O=C(Nc1ccc2c(c1)CCC2)c1cccs1	TIM10 inh 45, tim23-1 inh 53 | tim10 confirm 35 | tim23-1 conf 49
Clc1cccc(Nc2ncnc3ccc(Br)cc23)c1	TIM10 inh 48, tim23-1 inh 54 | tim10 confirm 44 | tim23-1 conf 50
O=C(Nc1nccs1)c1ccc(-c2ccccc2Cl)o1	TIM10 inh 47 | tim10 confirm inactive
CC(C)(C)Sc1ccc(/C=N/O)cc1[N+](=O)[O-]	none
N=C1S/C(=C\c2cccc3ccccc23)C(=O)N1c1ccc(F)cc1	none
Nc1ccc(Sc2ccc([N+](=O)[O-])cc2)cc1	none
N/C(=N\OC(=O)Cc1ccccc1[N+](=O)[O-])c1cccc(Br)c1	TIM10 inh 51, tim23-1 inh 59 | tim10 confirm 59 | tim23-1 conf 67
Cc1cc(N)n2nc(C)c(-c3ccccc3)c2n1	none (no result: tim10-1 inh, TIM10 inh, tim23-1 inh, NALP3 yeast inh)
CC(C)(C)c1cc(C(=O)N/N=C/c2ccccc2O)n(-c2ccccc2)n1	TIM10 inh 59, tim23-1 inh 59 | tim10 confirm inactive | tim23-1 conf 56
Cc1ccc2c(c1)COc1c3ccc(C(=O)NCC4CC4)cc3nn1-2	TIM10 inh 41, tim23-1 inh 61 | tim10 confirm 31 | tim23-1 conf 54
O=[N+]([O-])c1cc([N+](=O)[O-])c(Oc2c(F)ccc(F)c2F)cc1NN1CCCCC1	none
COc1ccc(N2CCN(C(=O)COC(=O)CCOc3cc(C)ccc3C)CC2)cc1	none
COc1ccc(N=Cc2cc(Cc3ccccc3Cl)cc([N+](=O)[O-])c2O)cc1OC	TIM10 inh 60, tim23-1 inh 80 | tim10 confirm 48 | tim23-1 conf inactive
Cc1ccc(C(=O)Nc2nn(C)c3cccc(F)c23)cc1	none
CC1(C)C(=O)OC(c2ccc([N+](=O)[O-])cc2)C(C)(C)C1=O (stereo unspecified)	none
O=C(O)c1ccc(CS(=O)(=O)c2c(Cl)cccc2Cl)o1	none
CCOc1ccc(C2=NNC(c3cccs3)=Nc3ccc(OCC)cc32)cc1	TIM10 inh 52, tim23-1 inh 55 | tim10 confirm 44 | tim23-1 conf 68
COc1cccc(C(=O)Oc2cc(N)n(S(=O)(=O)c3ccc(C)cc3)n2)c1OC	none
O=C(Nc1ccc(Cl)c(S(=O)(=O)Nc2ccccc2Cl)c1)c1cccs1	TIM10 inh 45, tim23-1 inh 53 | tim10 confirm 46 | tim23-1 conf 69
O=C(CSc1nc2ccccc2o1)N/N=C/c1ccco1	none

Source: PubChem
